Screening results deposited in PubChem BioAssay by National Center for Advancing Translational Sciences (NCATS).
In the library only some 9.2% were active in any assay of this set; here they are far more common.
ELG1 DNA repair: inhibitors of ELG1-dependent DNA repair in HEK293T cells; HEK293T ELG1-luciferase reporter, luminescence, 16 h; DNA damage induced by 5-fluorouridine; Potency, µM (doses to about 46.1 µM), for the others: at the highest dose activity change, negative = inhibition, actives largely listed as inhibitors; 330,000 tested, 2.3% active; note: % is set by controls: 0 for no effect and ±100 for the full control effect; nearly all actives have a fitted effect of over 55% in size
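Quantitative HTS, concentration-response format. 2,000 cells/well co-treated with 5-fluorouridine and compound, 16 hr in 5% CO2 at 37 °C; ONE-Glo luminescence read after 30 min.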
NPC1 promoter act: NPC1 promoter activation. Huh7 NPC1 promoter luciferase reporter, 24 h. Potency, µM (doses to about 9.22 µM), without a hit: at the top dose activation, actives largely listed as activators. 320,000 tested, 2.4% active; note: % of control where 0% means no effect; nearly all actives have a fitted effect of over 60% in size
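Readout is luciferase luminescence, reflecting NPC1 promoter activation in stably transfected Huh7 cells after 24 h compound exposure at 37 °C in reduced-serum medium with 10% FBS.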
SMN2 splice enh: enhancers of SMN2 splice variant expression. HEK293 SMN2-luciferase splicing reporter, luminescence, 30-36 h. Potency, µM (highest dose often 46.1 µM), for inactives: at the highest dose activity change, positive = activation, most hits filed as activators. 210,000 tested, 2.8% active. AID 1458; note: % of control where 0% means no effect; nearly all actives have a fitted effect of over 55% in size
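qHTS luciferase splicing reporter: luminescence rises when SMN2 exon 7 is included in transfected HEK293 cells. Compound exposure lasted 30-36 h at 37C, with 4.5 mM final sodium butyrate as control, followed by a ONE-Glo read.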
Rab9 prom act: activates the Rab9 promoter. Huh7 Rab9 promoter-luciferase reporter, luminescence, 24 h. Potency, µM (series often up to 9.22 µM), for inactives: at the top dose activation, negative = inhibition, actives largely listed as activators. 320,000 tested, 2.8% active. AID 485297; note: % of control where 0% means no effect; nearly all actives have a fitted effect of over 60% in size
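Steps: seed 1500 Huh7 Rab9-luc cells per well, rest 2 h at 37 °C; add compound in DMSO; incubate 24 h; add luciferase reagent, 10 min ambient; read luminescence.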
ELG1 genotox: induces genotoxicity in HEK293T cells with luciferase-tagged ELG1; HEK293T ELG1-luciferase reporter, luminescence, 16 h; Potency, µM (top dose mostly 46 µM), for the others: top-dose activity change, positive = activation, most hits filed as activators; 330,000 tested, 1.3% active; AID 504466; note: % of control where 0% means no effect; nearly all actives have a fitted effect of over 60% in size
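Quantitative HTS format in 1536-well plates. HEK293T ELG1-luciferase reporter cells receive test compound and are incubated 16 hr at 37 °C, 5% CO2; ONE-Glo added, 30 min room temperature, then luminescence read.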
FLuc modulator: inhibits or activates purified firefly luciferase, miR-21 counter-screen; P08659; purified FLuc, Km substrates, luminescence inhibition; Potency, µM (highest dose often 57.5 µM), for the others: at the highest dose activity change, negative = inhibition, hits mostly inhibitors; 360,000 tested, 6.9% active; AID 588342;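 note: plate controls were vehicle for no effect and reference inhibitor for full effect; nearly all actives have a fitted effect of over 55% in size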
Target sequence (P08659 whole entry, looked up): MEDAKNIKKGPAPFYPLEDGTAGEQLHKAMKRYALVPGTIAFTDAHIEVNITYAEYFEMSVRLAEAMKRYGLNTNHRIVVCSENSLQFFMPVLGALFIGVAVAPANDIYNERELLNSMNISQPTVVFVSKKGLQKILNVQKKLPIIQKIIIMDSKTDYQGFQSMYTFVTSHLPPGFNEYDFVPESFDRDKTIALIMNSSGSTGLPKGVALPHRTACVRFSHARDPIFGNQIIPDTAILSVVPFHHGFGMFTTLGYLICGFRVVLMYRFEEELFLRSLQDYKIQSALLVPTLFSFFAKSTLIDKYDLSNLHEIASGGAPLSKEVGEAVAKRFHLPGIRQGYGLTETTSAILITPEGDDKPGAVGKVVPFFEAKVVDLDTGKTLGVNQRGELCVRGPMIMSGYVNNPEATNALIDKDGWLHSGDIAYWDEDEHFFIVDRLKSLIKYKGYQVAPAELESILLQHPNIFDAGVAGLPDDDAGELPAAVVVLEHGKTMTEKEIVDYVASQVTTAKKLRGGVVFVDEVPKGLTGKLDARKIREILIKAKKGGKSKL
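Purified P. pyralis luciferase, 10 nM final, with Km-level 10 uM D-luciferin and 10 uM ATP in 50 mM Tris acetate pH 7.5, 10 mM Mg acetate, 0.01% Tween-20, 0.05% BSA; 6-point qHTS titration about 60 µM downward; luminescence read.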
Numbers without * were called inactive; ? = inconclusive; nt = not tested or not shown. Calls come from the whole dose curve; as a rule, active = well fitted curve in the direction sought with a large enough effect; inconclusive = small, poorly fitted or top-dose-only effect, or another doubt; inactive = no such curve, though single readings can be large; an effect the other way counts as inactive or inconclusive. Potency is the fitted concentration of half-maximal effect.

SMILES	ELG1 DNA repair	NPC1 promoter act	SMN2 splice enh	Rab9 prom act	ELG1 genotox	FLuc modulator
CC(=O)O[C@]1(C(C)=O)CC[C@H]2C3C=C(Cl)C4=CC(=O)[C@@H]5C[C@H]5[C@]4(C)C3CC[C@@]21C (stereo not given in full)	nt	nt	-35%	nt	nt	nt
Cc1onc(-c2ccccc2Cl)c1C(=O)NCc1nc(-c2ccc(C(F)(F)F)cc2)no1	15µM*	4%	nt	-4%	-3%	-4%
Cc1[nH]n(-c2ccccc2)c(=O)c1C(=O)Nc1ccccc1	?	0%	nt	13%	9%	17µM*
CC(=O)Nc1ccc(-c2nnc(SCc3ccc(C)cc3)n2C)cc1	-13%	-2%	-21%	0%	3%	6%
CCN(CC)c1nn2c(=O)c(C(=O)NCc3cccc(OC)c3OC)cnc2s1	nt	nt	nt	nt	nt	3%
O=C(Nc1ccc(N2CCN(C(=O)c3cccs3)CC2)cc1)c1cccc(F)c1	15µM*	-3%	nt	3%	-11%	-6%
COc1ccc2c(c1)CCc1c-2n[nH]c1C(=O)O	22%	-1%	13%	9%	2%	11µM*
COc1cc(SC)ccc1C(=O)NCC1CCCCC1	?	30%	nt	20%	?	15µM*
NC(=S)N/N=C/c1cn(-c2ccccc2)nc1-c1cccnc1	2%	15%	nt	12%	7%	6µM*
CCCOc1cc(N(CC)CC)ccc1/C=C(/C#N)c1nc2ccc(C)cc2[nH]1	4.6µM*	-10%	nt	0%	-7%	-9%
COc1ccc2c(c1)C1=NN(/C(C)=C/C(C)=O)C(c3cccc(F)c3)C1CC2 (stereo not given)	2%	-2%	-11%	9%	0%	?
Cc1cccc(NC(=S)N2CCCCC2c2cccnc2)c1C (stereo not given)	-9%	-2%	nt	1%	1%	1%
NC(=O)c1ccc(CSc2nc3ccccc3s2)cc1	?	?	nt	2.8µM*	?	?
Cc1[nH]c2ccccc2c1/C=N/NC(=O)c1cccc(F)c1	11%	7%	nt	15%	3%	?
O=C(CNC(=O)c1ccc(Br)o1)Nc1cccc(S(=O)(=O)N2CCCC2)c1	5%	9%	nt	-2%	0%	-13%
CCN1CCN(c2oc(-c3ccc(COc4ccccc4C)o3)nc2C#N)CC1	nt	nt	nt	nt	nt	-8%
C(=N\Nc1nc(-c2ccccn2)nc2ccccc12)/c1ccccc1	?	-9%	nt	-30%	-11%	11µM*
O=c1/c(=C/c2ccccn2)sc2nc3ccccc3n12	?	?	13µM*	?	0.82µM*	0.13µM*
CC(=O)Nc1ccc(-c2csc(Nc3cccc(C)n3)n2)cc1	?	1.8µM*	nt	1.6µM*	16%	9.5µM*
Cc1ccc(S(=O)(=O)Nc2ccc3c(c2)nc(C)n3C)cc1	?	3%	nt	-7%	-4%	2%
COc1ccc(C2c3c(n(C)c4ccccc34)C(=O)N2CC(=O)Nc2cc(Cl)ccc2C)cc1 (stereo not given)	nt	nt	nt	nt	nt	-7%
CC(C)(C)OC(=O)NCCC(=O)N/N=C/c1ccc2ncccc2c1	11%	-2%	nt	18%	0%	?
Cc1ccc(-c2nnc(SCC(=O)N3CCCC3)o2)cc1C	?	?	11µM*	3.5µM*	?	15µM*
O=C(/C=C/C=C/c1ccccc1)c1ccco1	0%	?	nt	25%	15%	3µM*
O=C(NCCCn1ccnc1)/C(=C/c1ccc(Cl)cc1)NC(=O)c1ccccc1	1%	-3%	nt	1%	-4%	1%
SMILES	ELG1 DNA repair	NPC1 promoter act	SMN2 splice enh	Rab9 prom act	ELG1 genotox	FLuc modulator
Cc1sc2ncnc(N3CCC(C(=O)Nc4nnc(SCc5ccccc5F)s4)CC3)c2c1C	12%	-1%	nt	-1%	-1%	0%
O=C(c1ccc(Cn2c(=O)[nH]c3ccccc3c2=O)cc1)N1CCN(c2ccc(F)cc2)CC1	18µM*	0%	-19%	-2%	2%	1%
CC[C@@]1(C(=O)OC)N[C@H](CN(C)C(=O)COC)[C@@H]2C(=O)N(C)C(=O)[C@@H]21	6%	nt	nt	nt	1%	nt
COc1ccc2oc(C(=O)Nc3ccc(N4CCOCC4)cc3)c(C)c2c1	?	0%	nt	2%	-21%	6.7µM*
COc1ccc(-c2cc3c(=O)n(CC(=O)NCCCN4CCN(Cc5ccccc5)CC4)ncn3n2)cc1	?	?	nt	?	?	1.5µM*
Cc1ccc([N+](=O)[O-])cc1N=Cc1ccc(Br)s1	?	?	?	-1%	9%	13µM*
Cc1cc(NC(=O)c2ccc(Cl)cc2)c(C)cc1O	?	2%	nt	21%	14%	24µM*
CCc1ccccc1NC(=O)c1cc2sccc2n1C	16%	1%	10%	?	3%	?
CC(C)[C@H](NS(=O)(=O)c1ccccc1)C(=O)OCC(=O)NC(=O)NC1CCCCC1	16µM*	nt	nt	nt	-4%	nt
Cc1nn2c(=O)cc(COC(=O)c3ccc(NC(=O)COc4ccc(Cl)cc4)cc3)nc2s1	nt	nt	nt	nt	nt	1%
O=C1CSC(c2ccccc2)N1Nc1nc(N2CCOCC2)nc(N2CCOCC2)n1 (stereo not given)	6.5µM*	-8%	nt	-9%	-1%	-1%
CCN(CC)S(=O)(=O)c1cccc(NC(=O)CN2C(=O)NC3(CCC(C)CC3)C2=O)c1 (stereo not given)	?	-9%	nt	-9%	5%	4%
CCN(C(=O)C(NS(=O)(=O)c1cccc2nsnc12)c1ccccc1)c1ccccc1 (stereo not given)	nt	nt	-9%	nt	nt	-11%
CN(CC1CCCO1)S(=O)(=O)c1ccc(C(=O)N2CCN(c3ccccc3)CC2)cc1 (stereo not given)	23µM*	-1%	-31%	-9%	-8%	1%
Cc1[nH]c(C)c(Cl)c(=O)c1Cl	nt	nt	-3%	nt	nt	nt
COc1ccc(/C=C/C(=O)Nc2cccc(S(=O)(=O)NC3=NCCCCC3)c2)c(OC)c1	?	4%	nt	2%	-7%	6µM*
CCc1nnc(SCC(=O)N(C)c2ccccc2)c2cc3sccc3n12	nt	nt	nt	nt	nt	-3%
CCOCCCNC(=O)C1CCN(C(=O)c2cc3sccc3n2C)CC1	nt	nt	-5%	nt	nt	4%
